# Measured values reported in PubChem BioAssay AID720489 (Milwaukee Institute for Drug Discovery, 2013).
# The other results are listed elsewhere or left out. Active and inactive are the calls of the source.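 Rule for the calls: active = fluorescence interference ratio at or below 0.8 quencher or at or above a set limitenhancer; inactive = the rest.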
# Assay: Cy5-DNA-NS3h complex fluorescence interference, confirmation, artefact control for HCV NS3 helicase inhibitor project, biochemical, ChemBridge library (AID 720489);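 note: ratio of compound fluorescence to mean of negative controls so 1 means no interference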
# Details: Cy5-dT15 DNA/NS3h fluorescence interference counterscreen; at 100 µM
row,SMILES,fluorescence interference ratio
1,CCN(CC)c1ccc(NC(=O)/C(=C\c2ccccc2)NC(C)=O)cc1,1.09 (inactive)
2,Cc1ccc(C(=O)NCCNc2ccc([N+](=O)[O-])cc2)cc1,0.955 (inactive)
3,CCOc1ccc(C=C2C(=O)NC(=O)NC2=O)cc1Cl,0.902 (inactive)
4,O=c1c2c(nc3cc(-c4cccc(F)c4)[nH]n13)CCS2,0.718 (active)
5,COc1cc(C=C2C(=O)NC(=O)NC2=O)ccc1OCCOc1ccc([N+](=O)[O-])cc1,0.667 (active)
6,CC(C)(C)N1C(=O)NC(=O)C(=Cc2cccs2)C1=O,0.788 (active)
7,CCN(CC)c1ccc(C=C2C(=O)N(C)C(=O)N(C)C2=O)c(O)c1,1 (inactive)
8,COc1ccc(C(=O)Oc2ccc3oc(=O)cc(C)c3c2)cc1OC,0.772 (active)
9,Cc1ccc(C(=O)C[n+]2cc(-c3ccccc3)n3c2CCCCC3)cc1,1.02 (inactive)
10,C=CCN1C(=O)/C(=C\c2cc(OC)c(O)c([N+](=O)[O-])c2)C(=O)NC1=S,0.746 (active)
11,O=C(NC(=S)Nc1ccc(-c2nc3cc(Cl)ccc3o2)cc1)c1ccco1,1.01 (inactive)
12,COc1ccc(N2C(=O)C=CC2=O)c([N+](=O)[O-])c1,0.746 (active)
13,O=C1NC(=O)C(=Cc2cc([N+](=O)[O-])cc(Br)c2O)C(=O)N1,0.747 (active)
14,COc1cc(/C(O)=C(\C#N)c2nc3ccccc3n2C)cc(OC)c1OC,0.722 (active)
15,N#Cc1c(N)nc2sc(C(=O)Nc3ccccc3)c(N)c2c1-c1ccco1,0.783 (active)
